For ten compounds, composite z-score results are on record in PubChem BioAssay.

This assay can be described thus: probe aNOTCH2 binding on compound microarray – biochemical, small-molecule microarray, 635/667 nm fluorescence, primary screen (AID 1121).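 Note: score merges feature fluorescence read at 667 nm with its signal to noise.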 To be noted: higher = more signal.
As for `COC(=O)c1c2oc(c1C(=O)OC)C(=O)N(Cc1ccccc1)Cc1cn(nn1)C[C@H](Cc1ccccc1)NC(=O)N[C@H](CO)CC2`, the composite z-score was -0.14.

On to `O=C1O[C@H](c2ccccc2)[C@H](c2ccccc2)N2[C@H]1[C@@H](C(=O)Nc1nc3ccccc3s1)[C@]1(C(=O)Nc3ccc(C#CC4(O)CCCCCC4)cc31)[C@H]2c1ccccc1OCCO`, for which the composite z-score is -0.0454.

In the case of `O=C1O[C@@H](c2ccccc2)[C@@H](c2ccccc2)N2[C@@H](c3ccccc3OCCO)[C@]3(C(=O)Nc4ccc(C#CCCO)cc43)[C@@H](C(=O)N3CCCCCCC3)[C@H]12`, the composite z-score was 1.23.

Regarding `CC(C)N1CC=CC23O[C@@H]4C=CCOC(=O)[C@@H]4[C@H]2C(=O)N(CCCO)[C@@H]3C1=O` (stereo not given in full), the composite z-score is -0.118.

In the case of `COc1ccc([Si](C)(C)[C@@H]2[C@@H](CC(=O)N(CCO)Cc3ccccc3)O[C@]3(C(=O)N(Cc4cccc(N5CCOC5=O)c4)c4ccccc43)[C@H]2C)cc1`, the composite z-score is -0.0993.

As to `COC(=O)[C@@]1(Cc2ccc(F)cc2)[C@H]2c3cc(C(=O)N4CCCC4)n(CCN4CNCC4=O)c3C[C@H]2CN1C(=O)c1ccccc1`, the composite z-score is -0.0345.

Regarding `C=C[C@@H](COC(C)=O)N(C(=O)OC(C)(C)C)S(=O)(=O)c1ccc(Br)cc1`, the composite z-score is -0.0401.

In the case of `CN(C)C(=O)[C@]1(CCS(=O)(=O)c2ccccc2)N=C(c2ccc(OCCCO)cc2)O[C@@H]1c1ccccc1N=[N+]=[N-]`, the composite z-score was 0.111.

As to `O=C1NC(=O)C2C1C=CC(C(O)c1ccco1)N2Nc1ccccn1` (stereo not given), the composite z-score is -0.0567.

As for `C=CC[C@]1(C(=O)NCCN2CCOCC2)N=C(c2ccc(OCCCO)cc2)O[C@H]1c1ccccc1CN=[N+]=[N-]`, the composite z-score was found to be 0.0855.
